The record followed here is PubChem BioAssay.

One may read the inhibition as the drop in the measured response relative to a control, in per cent.

Results filed as inconclusive are left out. The source made the active and inactive calls.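 How the source made its calls, unless noted: active means efflux inhibition above 0.42, the validation set average plus 4 SD; inconclusive means no clear call, values can overlap the other calls; inactive means the rest.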

Test [1] in a line: yeast TOR pathway RPL19A-GFP modulators, primary screen, cell-based, S. cerevisiae, multiplex flow cytometry (AID 1862; in the data active means percent of DMSO control GFP below about 86%;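 further: lower values mimic rapamycin by blocking the RPL19A rise seen in DMSO cells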). Particulars: S. cerevisiae RPL19A-GFP strain, flow cytometry fluorescence, 3 h; at 10 µM; stronger effect = lower value. (In general: A flow cytometer gives signals particle by particle.)
The nature of test [2]: modulators of MEP2-GFP levels in yeast, primary screen, S. cerevisiae, multiplex flow cytometry (AID 1867;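 active means GFP response, as percent of the DMSO control, above the screen-wide mean plus 3 SD, about 139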;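 further: median GFP channel fluorescence of barcode-gated MEP2-GFP cells measured by flow cytometry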). Particulars: S. cerevisiae MEP2-GFP strain, 3 h, at 10 µM, stronger effect = higher value, 100% means same as DMSO wells.
Test [3] can be described thus: modulators of CIT2-GFP expression in yeast, primary screen, S. cerevisiae, GFP fusion, multiplex flow cytometry (AID 1870;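 active means percent response above a set limit, the screen-wide mean plus 3 SD, cut at about 130% in these data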;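 further: barcoded CIT2-GFP strain pooled with four other GFP strains with rapamycin as positive control; median GFP fluorescence per well over plate mean of DMSO wells so 100% = DMSO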). Conditions: 3 h, at 10 µM, stronger effect = higher value.
The nature of test [4]: modulators of LAP4-GFP expression in yeast, primary screen, S. cerevisiae, multiplex flow cytometry (AID 1873;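 active means GFP signal, as percent of the solvent control, above the screen mean plus 3 SD, about 149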). Conditions: 3 h, at 10 µM, stronger effect = higher value.
Test [5] can be described thus: modulators of AGP1-GFP expression in yeast TOR pathway, primary screen, cell-based, multiplex flow cytometry, S. cerevisiae (AID 1887;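 active means GFP signal above the screen-wide mean plus 3 SD, that is over about 124.5% of the solvent control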;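 further: AGP1-GFP fusion strain of S. cerevisiae within a five-strain barcoded multiplex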). Conditions: 3 h, at 10 µM, stronger effect = higher value.
The nature of test [6]: inhibitors of CD8+ T cell-vesicle binding, pilot screen, LFA-1/ICAM-1 modulator project, MLPCN validation set, flow cytometry (AID 2523;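 active means response below a set limit, under 55% cells CD8-positive and vesicle-bound, and CD8 cells' 90th-percentile brightness under 279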;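 on vesicle binding response: mean PE anti-B7-1 fluorescence of CD8+ cells relative to row control; 100% = QL9-loaded vesicles with DMSO vehicle in the same plate row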). Particulars: 2C mouse CD8+ T cells, at 7 µM, stronger effect = lower value; double positive events: measured here: CD8+/vesicle+ event percentage.
Test [7] deals with Integrin beta-1 (Homo sapiens) + Integrin alpha-4 (Homo sapiens) (UniProt P13612+P05556). Put plainly: inhibition of HUTS-21 binding to VLA-4, pilot screen, VLA-4 allosteric modulator project, U937 cells, HUTS-21 mAb, flow cytometry, validation set (AID 2674;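 active means inhibition above 50%, about 3 SD of the validation set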;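 further: antibody binding induced by the VLA-4 ligand LDV present at three times its Kd; 0% = LDV ligand with antibody and no compound and 100% = antibody without LDV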). Conditions: HUTS-21 LIBS mAb binding, at 6.7 µM, stronger effect = higher value, binding induced by LDV ligand.
Test [8] is described as follows: superoxide lowering in aged yeast cells, pilot screen, validation compound set (AID 2706;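 active means superoxide response below 65% of plate, a cut near 3 SD across the whole screen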;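 further: yeast exposed to compound for one week at 30 degrees C before staining; 100% = mean of all compound wells on the same plate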). Conditions: S. cerevisiae aging, superoxide DHE fluorescence; at 10 µM; stronger effect = lower value.
The target in test [9] is Beta-adrenergic receptor kinase 1 (Homo sapiens) (UniProt P25098). Put plainly: GRK2 binders displacing RNA aptamer, biochemical, validation, human GRK2, bead flow cytometry (AID 488806;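 active means aptamer binding inhibition above 30%, about 3 SD of noise from non-fluorescent compounds; inactive means inhibition at or below 30%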). Particulars: bead-bound GRK2, FAM-aptamer displacement, at 10 µM, stronger effect = higher value.
The target in test [10] is Beta-2 adrenergic receptor (Homo sapiens) (UniProt P07550). Put plainly: beta2AR agonists driving receptor internalization, pilot screen, cell-based, FAP fluorogen, flow cytometry, validation set (AID 504459;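 active means percent response above 42, roughly 3 SD of non-fluorescent test compounds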;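 further: agonist-driven loss of surface beta2AR via internalization measured by FAP dye flow cytometry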). Conditions: Am2.2-beta2AR cells, FAP surface receptor flow cytometry; at 10 µM; stronger effect = higher value.
The target in test [11] is AP-2 complex subunit beta (Homo sapiens) (UniProt P63010). Put plainly: inhibitors of arrestin peptide binding to AP2, pilot screen, biochemical, validation set, GST-AP2 beads, flow cytometry (AID 504541;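 active means inhibition above 54%, about 3 SD of non-fluorescent compounds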;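 further: AP2 carries R879A mutation and is captured from E. coli lysate; bead-bound FITC arrestin peptide fluorescence measuring arrestin peptide binding to AP2; 0% = DMSO wells and 100% = excess unlabeled arrestin peptide control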). Conditions: FITC arrestin peptide, at 10 µM, stronger effect = higher value, AP2 beta2 appendage fragment, R879A mutant.
The nature of test [12]: yeast V-ATPase proton transport modulators, S. cerevisiae, pHLuorin, HTS validation (AID 504600; in the data active means response above about 15%;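 further: plate controls were DMSO for no effect and reference compound for full effect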). Particulars: S. cerevisiae pHLuorin cytosolic pH, at 10 µM, stronger effect = higher value.
The test system of test [13] is anti-desmoglein-3 scFv antibody binding to human DSG3. Put plainly: inhibitors of anti-DSG3 scFv binding to DSG3, pilot screen, biochemical, validation compound set, bead-based, flow cytometry (AID 588368;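 active means binding below the plate cutoff, the plate median minus 3 SD, with a reading above zero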;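 further: signal is the median channel fluorescence of bead-bound GFP antibody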). Particulars: Protein G beads, DSG3-Fc, scFv-GFP binding, at 10 µM, stronger effect = lower value.
Test [14] can be described thus: inhibitors of fungal efflux pumps CDR1, CDR2, MDR1, pilot screen, validation compound set, multiplex, phenotypic (AID 588506).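 Further: Nile Red retained in cells so higher fluorescence means more efflux inhibition; 0 = negative control wells and 1 = enniatin B 25 µM full block.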 Conditions: S. cerevisiae pump-expressing triplex, Nile Red efflux flow cytometry; at 10 µM; stronger effect = higher value; the pumps come from Candida albicans.
The target of test [15] is ATP-binding cassette sub-family B member 6 (Homo sapiens) (UniProt Q9NP58). Put plainly: ABCB6 transporter inhibitors, pilot screen, K562-ABCB6 cells, flow cytometry, validation set (AID 588550;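 active means inhibition above the screen-wide mean plus 3 SD, about 51%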;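 further: 0% = DMSO wells and 100% = benzethonium chloride 70 µM positive control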). Particulars: K562-ABCB6 porphyrin accumulation, 1 h, at 10 µM, stronger effect = higher value.
Test [16] is described as follows: promoters of myeloid differentiation in arrested cells, primary screen, cell-based, GFP/MAC1 double positive, flow cytometry, validation set (AID 588685;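 active means differentiation response of at least 50%, scaled between solvent and reference control, from cells with both markers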;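 further: compound exposure lasts four days before antibody staining and flow analysis; 0% = DMSO wells and 100% = 5 µM fulvestrant positive control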). Conditions: ER-HoxA9 marrow cells, stronger effect = higher value, normalized: vehicle 0, fulvestrant 100.

Beta-adrenergic receptor kinase 1 (Homo sapiens), sequence (P25098 whole entry, looked up): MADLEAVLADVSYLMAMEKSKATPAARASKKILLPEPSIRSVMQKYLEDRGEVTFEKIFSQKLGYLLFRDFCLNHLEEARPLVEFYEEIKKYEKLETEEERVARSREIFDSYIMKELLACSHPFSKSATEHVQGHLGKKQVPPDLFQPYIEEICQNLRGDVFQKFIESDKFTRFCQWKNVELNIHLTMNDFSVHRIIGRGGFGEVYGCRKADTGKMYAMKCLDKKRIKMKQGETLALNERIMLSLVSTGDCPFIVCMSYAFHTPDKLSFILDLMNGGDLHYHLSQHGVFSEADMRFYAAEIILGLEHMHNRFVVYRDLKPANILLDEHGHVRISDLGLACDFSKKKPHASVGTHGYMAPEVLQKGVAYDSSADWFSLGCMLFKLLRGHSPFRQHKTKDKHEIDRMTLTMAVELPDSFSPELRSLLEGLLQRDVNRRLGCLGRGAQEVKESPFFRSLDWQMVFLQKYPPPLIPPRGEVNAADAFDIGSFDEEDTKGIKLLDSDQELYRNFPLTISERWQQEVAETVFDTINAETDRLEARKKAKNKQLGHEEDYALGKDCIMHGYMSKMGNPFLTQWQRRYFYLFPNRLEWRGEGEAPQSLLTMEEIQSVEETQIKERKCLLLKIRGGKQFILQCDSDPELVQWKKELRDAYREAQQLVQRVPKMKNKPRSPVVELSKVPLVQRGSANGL
Integrin beta-1 (Homo sapiens) + Integrin alpha-4 (Homo sapiens), sequence (P05556 whole entry, looked up): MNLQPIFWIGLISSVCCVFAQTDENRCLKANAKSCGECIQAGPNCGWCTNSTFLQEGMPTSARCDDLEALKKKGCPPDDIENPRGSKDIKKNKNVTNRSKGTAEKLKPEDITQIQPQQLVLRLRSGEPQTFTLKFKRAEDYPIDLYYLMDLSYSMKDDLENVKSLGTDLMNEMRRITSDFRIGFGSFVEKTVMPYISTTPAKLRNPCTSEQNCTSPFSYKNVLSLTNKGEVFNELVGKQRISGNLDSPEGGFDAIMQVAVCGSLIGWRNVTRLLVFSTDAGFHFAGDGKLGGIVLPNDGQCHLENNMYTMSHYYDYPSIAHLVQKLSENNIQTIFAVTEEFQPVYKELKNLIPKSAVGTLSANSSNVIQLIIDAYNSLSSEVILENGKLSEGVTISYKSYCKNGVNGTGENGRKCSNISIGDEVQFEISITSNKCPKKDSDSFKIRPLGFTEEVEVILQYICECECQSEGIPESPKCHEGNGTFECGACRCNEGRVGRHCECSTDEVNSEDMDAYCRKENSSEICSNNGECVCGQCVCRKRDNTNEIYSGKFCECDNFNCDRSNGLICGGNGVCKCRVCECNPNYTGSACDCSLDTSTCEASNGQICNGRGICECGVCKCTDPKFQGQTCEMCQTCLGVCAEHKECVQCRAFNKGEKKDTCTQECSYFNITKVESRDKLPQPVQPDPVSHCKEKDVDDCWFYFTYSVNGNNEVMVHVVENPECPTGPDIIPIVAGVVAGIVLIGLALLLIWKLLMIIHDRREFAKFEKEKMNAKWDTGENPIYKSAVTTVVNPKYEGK
Integrin beta-1 (Homo sapiens) + Integrin alpha-4 (Homo sapiens), sequence (P13612 whole entry, looked up): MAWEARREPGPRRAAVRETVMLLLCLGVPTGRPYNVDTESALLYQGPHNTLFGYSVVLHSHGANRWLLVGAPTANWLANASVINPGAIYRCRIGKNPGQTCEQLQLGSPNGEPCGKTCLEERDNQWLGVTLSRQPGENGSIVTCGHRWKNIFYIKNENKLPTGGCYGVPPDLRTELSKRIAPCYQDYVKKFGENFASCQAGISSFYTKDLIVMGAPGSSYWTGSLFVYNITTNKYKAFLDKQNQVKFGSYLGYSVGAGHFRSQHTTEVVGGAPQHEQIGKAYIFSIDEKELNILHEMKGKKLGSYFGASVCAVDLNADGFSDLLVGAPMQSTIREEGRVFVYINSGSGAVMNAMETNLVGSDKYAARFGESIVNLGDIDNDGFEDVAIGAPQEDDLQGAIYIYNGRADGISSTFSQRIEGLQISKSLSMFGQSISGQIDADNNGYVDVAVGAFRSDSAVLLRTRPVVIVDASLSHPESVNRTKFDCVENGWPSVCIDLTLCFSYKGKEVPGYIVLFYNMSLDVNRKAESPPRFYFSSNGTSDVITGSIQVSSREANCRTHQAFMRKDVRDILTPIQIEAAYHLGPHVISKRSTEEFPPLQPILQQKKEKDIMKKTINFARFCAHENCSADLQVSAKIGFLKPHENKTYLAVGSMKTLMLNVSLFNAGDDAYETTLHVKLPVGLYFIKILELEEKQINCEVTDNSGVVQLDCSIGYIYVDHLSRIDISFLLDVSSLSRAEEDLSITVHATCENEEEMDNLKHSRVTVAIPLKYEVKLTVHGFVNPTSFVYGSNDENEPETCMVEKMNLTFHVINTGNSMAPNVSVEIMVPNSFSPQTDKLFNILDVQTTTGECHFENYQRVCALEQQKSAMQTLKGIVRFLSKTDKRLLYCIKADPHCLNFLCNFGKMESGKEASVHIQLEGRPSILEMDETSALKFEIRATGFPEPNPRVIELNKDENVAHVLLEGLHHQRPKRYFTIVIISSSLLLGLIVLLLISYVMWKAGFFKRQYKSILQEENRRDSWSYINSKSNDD
ATP-binding cassette sub-family B member 6 (Homo sapiens), sequence (Q9NP58 whole entry, looked up): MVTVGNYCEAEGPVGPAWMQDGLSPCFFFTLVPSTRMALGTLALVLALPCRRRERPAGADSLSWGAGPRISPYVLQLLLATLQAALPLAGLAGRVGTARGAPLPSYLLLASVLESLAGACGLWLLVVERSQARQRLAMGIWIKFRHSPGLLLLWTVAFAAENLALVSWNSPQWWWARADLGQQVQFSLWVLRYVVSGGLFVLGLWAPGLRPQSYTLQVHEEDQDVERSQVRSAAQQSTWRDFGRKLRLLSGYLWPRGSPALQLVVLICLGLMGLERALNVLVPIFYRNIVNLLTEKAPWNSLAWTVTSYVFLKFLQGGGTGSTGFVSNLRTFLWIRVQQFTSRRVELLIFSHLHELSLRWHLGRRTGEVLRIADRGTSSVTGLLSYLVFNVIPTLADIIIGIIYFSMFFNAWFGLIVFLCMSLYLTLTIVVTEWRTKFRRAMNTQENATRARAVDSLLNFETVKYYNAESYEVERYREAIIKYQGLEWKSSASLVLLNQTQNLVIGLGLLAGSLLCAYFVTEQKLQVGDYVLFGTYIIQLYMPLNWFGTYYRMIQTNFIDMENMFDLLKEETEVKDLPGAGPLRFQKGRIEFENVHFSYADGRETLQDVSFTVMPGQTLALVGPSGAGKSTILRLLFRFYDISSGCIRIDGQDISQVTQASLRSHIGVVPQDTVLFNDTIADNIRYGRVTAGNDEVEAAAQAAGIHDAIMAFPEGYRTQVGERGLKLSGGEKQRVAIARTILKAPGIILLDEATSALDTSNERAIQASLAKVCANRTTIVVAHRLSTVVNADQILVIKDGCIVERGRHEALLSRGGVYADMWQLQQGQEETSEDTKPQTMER
AP-2 complex subunit beta (Homo sapiens), sequence (P63010 whole entry, looked up, the tested form may be a part, one chain of several): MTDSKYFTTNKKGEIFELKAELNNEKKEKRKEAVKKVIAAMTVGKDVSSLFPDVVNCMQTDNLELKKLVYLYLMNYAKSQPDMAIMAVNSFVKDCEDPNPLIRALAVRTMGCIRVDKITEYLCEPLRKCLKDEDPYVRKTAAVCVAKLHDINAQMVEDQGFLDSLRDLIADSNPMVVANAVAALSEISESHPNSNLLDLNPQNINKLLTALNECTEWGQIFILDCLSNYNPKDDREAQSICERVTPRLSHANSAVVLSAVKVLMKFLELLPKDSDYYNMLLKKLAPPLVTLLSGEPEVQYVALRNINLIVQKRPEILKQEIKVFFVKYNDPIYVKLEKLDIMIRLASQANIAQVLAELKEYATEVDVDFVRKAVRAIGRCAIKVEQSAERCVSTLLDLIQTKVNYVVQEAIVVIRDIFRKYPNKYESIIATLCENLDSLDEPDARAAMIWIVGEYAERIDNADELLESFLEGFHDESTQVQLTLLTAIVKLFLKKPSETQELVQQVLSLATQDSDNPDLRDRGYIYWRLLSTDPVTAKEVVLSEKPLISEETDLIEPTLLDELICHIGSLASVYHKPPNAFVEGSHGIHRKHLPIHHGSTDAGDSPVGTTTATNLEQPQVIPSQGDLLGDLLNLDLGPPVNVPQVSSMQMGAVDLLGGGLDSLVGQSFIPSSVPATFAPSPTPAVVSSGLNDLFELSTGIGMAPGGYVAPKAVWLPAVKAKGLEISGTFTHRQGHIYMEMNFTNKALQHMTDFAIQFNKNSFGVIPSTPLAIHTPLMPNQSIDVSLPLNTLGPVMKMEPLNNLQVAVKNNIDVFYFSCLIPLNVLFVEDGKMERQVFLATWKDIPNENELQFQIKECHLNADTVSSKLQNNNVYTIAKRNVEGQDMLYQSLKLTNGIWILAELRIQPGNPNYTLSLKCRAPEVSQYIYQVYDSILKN
Beta-2 adrenergic receptor (Homo sapiens), sequence (P07550 whole entry, looked up): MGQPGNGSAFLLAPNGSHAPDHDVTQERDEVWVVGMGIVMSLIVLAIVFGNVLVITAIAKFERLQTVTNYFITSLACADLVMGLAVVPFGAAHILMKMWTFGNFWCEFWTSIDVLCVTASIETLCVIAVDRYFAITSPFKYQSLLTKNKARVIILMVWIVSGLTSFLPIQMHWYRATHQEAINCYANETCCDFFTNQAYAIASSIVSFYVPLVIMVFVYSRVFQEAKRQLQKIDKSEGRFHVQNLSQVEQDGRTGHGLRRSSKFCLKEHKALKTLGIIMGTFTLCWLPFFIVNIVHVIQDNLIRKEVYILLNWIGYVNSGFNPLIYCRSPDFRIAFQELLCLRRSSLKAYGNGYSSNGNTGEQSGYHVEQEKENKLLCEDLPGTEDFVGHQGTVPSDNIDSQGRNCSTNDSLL

Regarding `CC(C)=CC/C=C1\CCC(C(=O)O)C(C(=O)O)C1` (stereo not given), in test [1], the percent of DMSO control GFP was 89.5% (inactive). For the same molecule, the figures for the GFP response vs DMSO in test [2] and in test [4] were 123% (inactive) and 81.4% (inactive), respectively. Moreover, the percent response of DMSO control in test [3] was 95.2% (inactive). For the same molecule, the GFP response, % of DMSO in test [5] was 87.5% (inactive). For the same molecule, in test [6], the double positive events turned out to be 63.2%. Also, the vesicle binding response in [6] is 160% (inactive). In addition, the inhibition in [7] was -14.9% (inactive); in [11] it was -6.38% (inactive); in test [15] it was 14% (inactive). Moreover, the superoxide response (% of plate) in test [8] was 91.6% (inactive). The aptamer binding inhibition in [9] was 6% (inactive). For the same molecule, the response in [10] was -0.75% (inactive); in test [12], 1.64% (inactive). In test [13], the binding (% of control) is 103% (inactive). For the same molecule, the efflux inhibition (fraction of control) in [14] is -0.35 (inactive). Further, the differentiation response in test [16] was -2.46% (inactive).

As to `NC(N)=NC(N)=NCCc1ccccc1`, the percent of DMSO control GFP in test [1] is 101% (inactive). Also, the GFP response vs DMSO in test [2] is 112% (inactive); in test [4], 94% (inactive). The percent response of DMSO control in test [3] was 100% (inactive). The GFP response, % of DMSO in [5] was 100% (inactive). The molecule also gave a double positive events in test [6] of 59.4%. The vesicle binding response in test [6] was 210% (inactive). The inhibition in test [7] is 3.7% (inactive); in test [11] it was 7.19% (inactive); in [15] it was -4% (inactive). Besides, the superoxide response (% of plate) in test [8] is 105% (inactive). Besides, in test [9], the aptamer binding inhibition was 0% (inactive). In addition, the response in test [10] is -4.33% (inactive); in test [12] it was -3.91% (inactive). For the same molecule, the binding (% of control) in test [13] was 88.8% (inactive). Besides, in [14], the efflux inhibition (fraction of control) is 0.24 (inactive). Also, the differentiation response in test [16] is -8.55% (inactive).

Regarding `COc1ccc2c(c1)C=CC1(O2)N(CCO)c2ccccc2C1(C)C` (stereo not given), in [1], the percent of DMSO control GFP was 98.2% (inactive). In addition, the GFP response vs DMSO was 111% (inactive) in [2] and 124% (inactive) in test [4]. In addition, the percent response of DMSO control in test [3] is 104% (inactive). Besides, the GFP response, % of DMSO in [5] is 117% (inactive). Besides, in [6], the double positive events turned out to be 62.1%. In addition, the vesicle binding response in test [6] was 212% (inactive). The inhibition in test [7] was -55.6% (inactive); in test [11], 13.6% (inactive); in test [15], -25% (inactive). Besides, in test [8], the superoxide response (% of plate) is 108% (inactive). Moreover, the aptamer binding inhibition in test [9] was 6% (inactive). The response was 43.9% (active) in test [10] and 7.05% (inactive) in test [12]. In addition, in test [13], the binding (% of control) was 99.2% (inactive). In test [14], the efflux inhibition (fraction of control) is 0.04 (inactive). Further, the differentiation response in [16] was -1.05% (inactive).

Turning to `CC(=O)N1CCN2C(=O)C1CCCC(=O)c1cc(C(C)C)ccc12` (stereo not given), the percent of DMSO control GFP in test [1] was 99.5% (inactive). The GFP response vs DMSO in [2] is 90.8% (inactive); in test [4], 82.8% (inactive). Further, the percent response of DMSO control in test [3] was 103% (inactive). In addition, the GFP response, % of DMSO in [5] is 91.2% (inactive). This molecule gave a double positive events in test [6] of 55.3%. Further, the vesicle binding response in [6] is 234% (inactive). Besides, the figures for the inhibition in [7], in test [11] and in test [15] were -4.52% (inactive), -5.05% (inactive) and 9% (inactive), respectively. Also, the superoxide response (% of plate) in test [8] is 94.5% (inactive). Further, in test [9], the aptamer binding inhibition is 6% (inactive). The results for the response in test [10] and in test [12] were 0.52% (inactive) and 0.04% (inactive), respectively. Further, the binding (% of control) in test [13] was 103% (inactive). Moreover, in test [14], the efflux inhibition (fraction of control) was -0.24 (inactive). Also, in test [16], the differentiation response was 20% (inactive).

With `COc1ccc(CNCCC2(C(C)C)CCOC(C)(C)C2)cc1` (stereo not given), in [1], the percent of DMSO control GFP was 99.2% (inactive). Also, the GFP response vs DMSO in test [2] was 107% (inactive); in test [4] it was 88.7% (inactive). The percent response of DMSO control in [3] is 101% (inactive). Moreover, in test [5], the GFP response, % of DMSO was 97.2% (inactive). In [6], the double positive events was found to be 55.9%. For the same molecule, the vesicle binding response in test [6] is 52.5% (inactive). Moreover, the results for the inhibition in [7], in [11] and in test [15] were -7.72% (inactive), -2.2% (inactive) and -1% (inactive), respectively. In addition, in [8], the superoxide response (% of plate) is 106% (inactive). Besides, the aptamer binding inhibition in [9] is 3% (inactive). In addition, the results for the response in [10] and in [12] were -6.71% (inactive) and 2.72% (inactive), respectively. Moreover, in test [13], the binding (% of control) was 97.2% (inactive). Moreover, the efflux inhibition (fraction of control) in [14] is -0.1 (inactive). Moreover, the differentiation response in test [16] is 0.24% (inactive).
